# Assay results: the supplement of paper PMC4022240
# ± gives the standard deviation.
# T1: HaloTag-ATRX ADD domain (163-292)
# T1 chain: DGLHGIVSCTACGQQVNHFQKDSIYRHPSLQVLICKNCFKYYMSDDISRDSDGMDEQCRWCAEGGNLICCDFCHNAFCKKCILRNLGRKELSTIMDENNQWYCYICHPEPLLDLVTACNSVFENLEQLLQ
# B1: Unmod H1 variant P P V S E L I T K A V A A (peptide)
# chain: PPVSELITKAVAA
# B2: Unmod H1 variant V K K K A R K S A G A A K (peptide)
# chain: VKKKARKSAGAAK
# B3: Unmod H1 variant L N K K A S S V E T K P G (peptide)
# chain: LNKKASSVETKPG
# B4: Unmod H1 variant K S P A K A K A V K P K A (peptide)
# chain: KSPAKAKAVKPKA
# B5: Unmod H1 variant K K L K K A T G A S K K S (peptide)
# chain: KKLKKATGASKKS
# B6: Unmod H1 variant S K K S V K T P K K A K K (peptide)
# chain: SKKSVKTPKKAKK
# B7: Unmod H1 variant K T V K P K K V A K S P A (peptide)
# chain: KTVKPKKVAKSPA
# B8: Unmod H1 variant K A K K P A A T R K S S K (peptide)
# chain: KAKKPAATRKSSK
# B9: Unmod H1 variant T K T K A T G A S K K L K (peptide)
# chain: TKTKATGASKKLK
# B10: Unmod H1 variant G V S L A A L K K A L A A (peptide)
# chain: GVSLAALKKALAA
# Target: T1, HaloTag-ATRX ADD domain (163-292)
# Assay: peptide microarray binding signal (635 nm), min-max normalized on array (fraction of array maximum); higher = stronger binding
# Conditions: peptide region: Unmod H1 variant; binder concentration: 50 nM
# Summary of the method: (§1)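 Histone 13-mer peptide–cellulose conjugates were printed in triplicate on nitrocellulose with a Cy3 tracer, then blocked overnight at 4°C. Arrays were probed for 1 h at 4°C with biotin-labelled HaloTag reader fusions (10 nM to 1 μM) plus streptavidin-Alexa Fluor 647, or with rabbit histone antibodies (1:10,000 to 1:2,000) plus anti-rabbit Alexa 647. An Axon GenePix 4000B scanned 635 nm for signal and 532 nm for misprints. Binding signal is the triplicate-spot mean intensity, min-max scaled per library.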
row,Binder,peptide microarray binding signal
1,B1,0.0304 ± 0.017
2,B2,0.0176 ± 0.00024
3,B3,0.0199 ± 0.0032
4,B4,0.0194 ± 0.0034
5,B5,0.0152 ± 0.00029
6,B6,0.0224 ± 0.0075
7,B7,0.0149 ± 0.00058
8,B8,0.0344 ± 0.02
9,B9,0.032 ± 0.02
10,B10,0.0641 ± 0.057

# Same assay, conditions: peptide region: Unmod H1 variant; binder concentration: 500 nM
row,Binder,peptide microarray binding signal
1,B1,0.00833 ± 0.00045
2,B2,0.0081 ± 0.00035
3,B3,0.0256 ± 0.00069
4,B4,0.00619 ± 0.00021
5,B5,0.00691 ± 0.0006
6,B6,0.00633 ± 9.9e-05
7,B7,0.0041 ± 5.8e-05
8,B8,0.0133 ± 0.00041
9,B9,0.0136 ± 0.00069
10,B10,0.0257 ± 0.0036

# Target: HaloTag-ING2 PHD (mouse Ing2 200-280)
# Assay: as above
# Conditions: peptide region: Unmod H1 variant; binder concentration: 10 nM
# Summary of the method: as §1
row,Binder,peptide microarray binding signal
1,B1,0.00382 ± 0.00018
2,B2,0.00203 ± 4.1e-05
3,B3,0.00776 ± 0.0013
4,B4,0.00167 ± 3.4e-05
5,B5,0.00161 ± 6.7e-05
6,B6,0.00113 ± 3.2e-05
7,B7,0.001552 ± 9.3e-06
8,B8,0.00227 ± 5.2e-05
9,B9,0.00257 ± 9.1e-05
10,B10,0.00621 ± 0.00023

# Same assay, conditions: peptide region: Unmod H1 variant; binder concentration: 100 nM
row,Binder,peptide microarray binding signal
1,B1,0.00397 ± 0.00022
2,B2,0.00553 ± 0.00055
3,B3,0.0114 ± 0.00013
4,B4,0.0159 ± 0.014
5,B5,0.0034 ± 0.00046
6,B6,0.00206 ± 0.00011
7,B7,0.00369 ± 0.00015
8,B8,0.0068 ± 0.00046
9,B9,0.00829 ± 0.00095
10,B10,0.0162 ± 0.0004

# Target: anti-H3K4me3 antibody ab8580
# Assay: as above
# Conditions: peptide region: Unmod H1 variant; binder concentration: 1:2,000 dilution
# Summary of the method: as §1
row,Binder,peptide microarray binding signal
1,B1,0.00296 ± 0.001
2,B2,0.00145 ± 0.00015
3,B3,0.00126 ± 7.1e-05
4,B4,0.000283
5,B5,0.000396 ± 1.2e-05
6,B6,0.000359 ± 9.7e-06
7,B7,0.0005286 ± 5.1e-06
8,B8,0.000755 ± 1.4e-05
9,B9,0.000642 ± 2.2e-05
10,B10,0.00157 ± 0.00018

# Same assay, conditions: peptide region: Unmod H1 variant; binder concentration: 1:10,000 dilution
row,Binder,peptide microarray binding signal
1,B1,0.0028 ± 0.00019
2,B2,0.00143 ± 2.4e-05
3,B3,0.00165 ± 3.2e-05
4,B4,0.000571 ± 1.1e-05
5,B5,0.000856 ± 8.9e-06
6,B6,0.000628 ± 6.7e-06
7,B7,0.000799 ± 8.3e-06
8,B8,0.00103 ± 2.1e-05
9,B9,0.001027 ± 1e-05
10,B10,0.00262

# Target: anti-H3K9me3 antibody ab8898
# Assay: as above
# Conditions: peptide region: Unmod H1 variant; binder concentration: 1:2,000 dilution
# Summary of the method: as §1
row,Binder,peptide microarray binding signal
1,B1,0.00106 ± 4.4e-05
2,B2,0.000272 ± 4.9e-06
3,B3,0.000921 ± 2e-05
4,B4,0.000196 ± 2.1e-06
5,B5,0.000257 ± 2.5e-05
6,B6,0.000121 ± 1.3e-06
7,B7,0.000121 ± 2.7e-06
8,B8,0.000211 ± 2.2e-06
9,B9,0.000181
10,B10,0.00131 ± 4.4e-05

# Same assay, conditions: peptide region: Unmod H1 variant; binder concentration: 1:10,000 dilution
row,Binder,peptide microarray binding signal
1,B1,0.00144 ± 5.7e-05
2,B2,0.000634
3,B3,0.00127 ± 4.6e-05
4,B4,0.000577 ± 6.2e-06
5,B5,0.000461
6,B6,0.000577 ± 6.2e-06
7,B7,0.000461
8,B8,0.00075 ± 7.9e-06
9,B9,0.000519 ± 5.6e-06
10,B10,0.00161 ± 3.1e-05
